Laboratory results published in PubChem BioAssay (NCI).
Compounds without any hit were thinned out: in the full panel of roughly 79,000, 15% have a hit. Active and inactive are the calls of the source. Cut-off read from the data, not from the text of the source: active = growth inhibition above about 70%; inactive = the rest.

Legend:
[1] = NCI Yeast Anticancer Drug Screen. Data for the rad52 strain (AID 147);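 note: 0% = growth of vehicle-treated control cultures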; settings: S. cerevisiae rad52 mutant growth inhibition, active compounds read high
In short: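 Measured: yeast growth inhibition. System: strain with a defined DNA damage repair alteration. Reference: vehicle-treated control cultures.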

[2] = NCI Yeast Anticancer Drug Screen. Data for the wt1 strain (AID 149);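 note: 0% = growth of vehicle-treated wt1 cultures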; settings: S. cerevisiae wt1 strain (SPY 50644) growth inhibition, active compounds read high
In short: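 Yeast wt1 strain exposed to compounds; growth inhibition measured relative to vehicle-treated controls.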

[3] = NCI Yeast Anticancer Drug Screen. Data for the rad50EPP+ strain (AID 151);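 note: 0% = growth of vehicle-treated control cultures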; settings: S. cerevisiae rad50 mutant strain, active compounds read high
In short: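 One strain with a rad50 alteration (rad50EPP+) was compound-treated, its growth then compared to that of vehicle controls.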

[4] = NCI Yeast Anticancer Drug Screen. Data for the mgt1 strain (AID 153); settings: S. cerevisiae mgt1 mutant growth inhibition, active compounds read high
In short: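 After exposure of the mgt1 yeast mutant to compound, growth was measured and reported as inhibition compared with vehicle controls.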

[5] = NCI Yeast Anticancer Drug Screen. Data for the rad50 strain (AID 155);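 note: 0% = growth of vehicle-only cultures of the same strain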; settings: S. cerevisiae rad50 strain growth inhibition, active compounds read high
In short: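 Yeast carrying a defined DNA repair defect were exposed to test compounds, and growth was compared with vehicle-treated controls to give percent inhibition.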

[6] = NCI Yeast Anticancer Drug Screen. Data for the mec2-1 strain (AID 157); settings: S. cerevisiae mec2-1 strain, active compounds read high
In short: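 Test agents were screened against the mec2-1 yeast strain, with defined DNA repair or cell cycle alteration. Growth was scored as inhibition against vehicle-only controls.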

[7] = NCI Yeast Anticancer Drug Screen. Data for the rad14 strain (AID 159);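 note: 0% = growth of vehicle-treated control cultures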; settings: S. cerevisiae rad14 strain growth inhibition, active compounds read high
In short: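 Yeast cells carrying a defined DNA-repair defect were exposed to compounds, and growth inhibition was calculated relative to vehicle-treated control cultures.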

[8] = NCI Yeast Anticancer Drug Screen. Data for the sgs1 mgt1 strain (AID 161);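 note: 0% = growth of cultures given vehicle only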; settings: S. cerevisiae sgs1 mgt1 strain, active compounds read high
In short: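 Test agents were incubated with a DNA-repair-mutant yeast strain. Growth was then read and compared against vehicle-treated controls.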

[9] = NCI Yeast Anticancer Drug Screen. Data for the CLN2oe strain (AID 163);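 note: 0% = growth of vehicle-only control cultures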; settings: S. cerevisiae CLN2oe strain, active compounds read high
In short: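 Here, growth inhibition in a cell-cycle-altered yeast strain after compound exposure was quantified against vehicle control growth.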

[10] = NCI Yeast Anticancer Drug Screen. Data for the cln2 rad14 strain (AID 165);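 note: 0% = growth equal to vehicle treated cultures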; settings: S. cerevisiae cln2 rad14 strain, active compounds read high
In short: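 Growth of compound-exposed yeast (cln2 rad14 genotype) measured and expressed as inhibition relative to vehicle.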

[11] = NCI Yeast Anticancer Drug Screen. Data for the bub3 strain (AID 167); settings: S. cerevisiae bub3 mutant strain, active compounds read high
In short: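 Compounds were applied to a genetically altered yeast strain carrying a cell-cycle control defect. Growth inhibition was scored against vehicle-treated controls.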

[12] = NCI Yeast Anticancer Drug Screen. Data for the wt2 strain (AID 169);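 note: 0% = growth of vehicle-treated yeast cultures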; settings: S. cerevisiae wt2 strain growth inhibition, active compounds read high
In short: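 Genetically defined yeast strains from a DNA-repair/cell-cycle panel were used. Compound-exposed yeast growth was measured, and the inhibition was calculated relative to vehicle treatment.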

[13] = NCI Yeast Anticancer Drug Screen. Data for the mlh1 strain (AID 171);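 note: 0% = growth of vehicle-treated control cultures of the same strain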; settings: S. cerevisiae mlh1 strain growth inhibition, active compounds read high
In short: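 Here the genetically defined yeast mutant is grown with each compound, and the extent to which its growth falls below that of vehicle-exposed cells is reported.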

[14] = NCI Yeast Anticancer Drug Screen. Data for the sgs1 strain (AID 173);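 note: 0% = growth of vehicle-only control cultures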; settings: S. cerevisiae sgs1 mutant, active compounds read high
In short: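 Relative growth inhibition, referenced to vehicle, was determined in a yeast strain with a defined alteration affecting DNA damage repair or cell cycle control after compound exposure.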

[15] = NCI Yeast Anticancer Drug Screen. Data for the mlh1 rad18 strain (AID 175); settings: S. cerevisiae mlh1 rad18 strain growth inhibition, active compounds read high
In short: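 In this whole-cell yeast screen, a strain with altered DNA damage repair is challenged with compound, and its growth is measured against matched vehicle-treated controls.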

[16] = NCI Yeast Anticancer Drug Screen. Data for the rad18 strain (AID 177); settings: S. cerevisiae rad18 mutant growth inhibition, active compounds read high
In short: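 Screen uses a yeast strain with a defined lesion in DNA damage repair; compound effect is read as loss of growth compared to untreated vehicle cultures.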

[17] = at 5.0 µM (retest, dose inferred, filed as 0.5)
[18] = at 50.0 µM (retest, dose inferred, filed as 5.0)

Measured: growth inhibition

N#CCC(=O)N/N=C(\c1ccccc1)C(c1ccccc1)C1(O)C(=O)Nc2c(Cl)ccc(Cl)c21 (stereo not drawn)
inactive: [1]; at 1.2 µM 0% | [1]; at 3.7 µM 0% | [1]; at 11.0 µM 3% | [1]; at 33.0 µM 9% | [1]; at 100.0 µM 11% | [2]; at 1.2 µM 0% | [2]; at 3.7 µM 0% | [2]; at 11.0 µM 0% | [2]; at 33.0 µM -1% | [2]; at 100.0 µM -3% | [3]; at 1.2 µM 2% | [3]; at 3.7 µM 10% | [3]; at 11.0 µM 15% | [3]; at 33.0 µM 24% | [3]; at 100.0 µM 32% | [4]; at 1.2 µM 1% | [4]; at 3.7 µM -1% | [4]; at 11.0 µM -3% | [4]; at 33.0 µM -2% | [4]; at 100.0 µM 19% | [5]; at 1.2 µM 5% | [5]; at 3.7 µM 0% | [5]; [17] 7% | [5]; at 11.0 µM 8% | [5]; at 33.0 µM 15% | [5]; [18] 51% | [5]; at 50.0 µM 43.8% | [5]; at 100.0 µM 25% | [6]; at 1.2 µM 3% | [6]; at 3.7 µM 4% | [6]; [17] -11% | [6]; at 11.0 µM 4% | [6]; at 33.0 µM 6% | [6]; [18] 36% | [6]; at 50.0 µM 41% | [6]; at 100.0 µM 11% | [7]; at 1.2 µM 3% | [7]; at 3.7 µM 7% | [7]; at 11.0 µM 10% | [7]; at 33.0 µM 27% | [7]; at 100.0 µM 39% | [8]; [17] 4% | [8]; [18] 39% | [8]; at 50.0 µM 51.8% | [9]; at 1.2 µM -1% | [9]; at 3.7 µM -2% | [9]; at 11.0 µM -2% | [9]; at 33.0 µM -8% | [9]; at 100.0 µM -11% | [10]; [17] 9% | [10]; [18] 10% | [10]; at 50.0 µM 6.8% | [11]; at 1.2 µM 2% | [11]; at 3.7 µM 5% | [11]; [17] 8% | [11]; at 11.0 µM 11% | [11]; at 33.0 µM 15% | [11]; [18] 30% | [11]; at 50.0 µM 30.3% | [11]; at 100.0 µM 24% | [12]; at 1.2 µM 0% | [12]; at 3.7 µM 8% | [12]; at 11.0 µM -3% | [12]; at 33.0 µM -3% | [12]; at 100.0 µM 1% | [13]; at 1.2 µM 0% | [13]; at 3.7 µM -1% | [13]; at 11.0 µM -1% | [13]; at 33.0 µM 0% | [13]; at 100.0 µM 18% | [14]; at 1.2 µM -1% | [14]; at 3.7 µM 0% | [14]; at 11.0 µM 1% | [14]; at 33.0 µM 11% | [14]; at 100.0 µM 37% | [15]; [17] 6% | [15]; [18] -6% | [15]; at 50.0 µM 69.2% | [16]; at 1.2 µM 3% | [16]; at 3.7 µM 8% | [16]; at 11.0 µM 15% | [16]; at 33.0 µM 24% | [16]; at 100.0 µM 39%

O=C(O)C(=Cc1ccc(-c2ccccc2)cc1)C(=O)O
active: [1]; at 100.0 µM 87% | [2]; at 100.0 µM 88% | [4]; at 100.0 µM 90% | [5]; at 100.0 µM 88% | [6]; at 100.0 µM 92% | [7]; at 100.0 µM 90% | [9]; at 100.0 µM 88% | [11]; at 33.0 µM 72% | [11]; at 50.0 µM 71.8% | [11]; at 100.0 µM 93%
inactive: [1]; at 1.2 µM 6% | [1]; at 3.7 µM 10% | [1]; at 11.0 µM 24% | [1]; at 33.0 µM 50% | [2]; at 1.2 µM 2% | [2]; at 3.7 µM 4% | [2]; at 11.0 µM 16% | [2]; at 33.0 µM 55% | [3]; at 1.2 µM -1% | [3]; at 3.7 µM -1% | [3]; at 11.0 µM -1% | [3]; at 33.0 µM 6% | [3]; at 100.0 µM 25% | [4]; at 1.2 µM 2% | [4]; at 3.7 µM 4% | [4]; at 11.0 µM 22% | [4]; at 33.0 µM 58% | [5]; at 1.2 µM 0% | [5]; at 3.7 µM -5% | [5]; [17] 2% | [5]; at 11.0 µM 11% | [5]; at 33.0 µM 54% | [5]; [18] 23% | [5]; at 50.0 µM 60.1% | [6]; at 1.2 µM 4% | [6]; at 3.7 µM 7% | [6]; [17] -7% | [6]; at 11.0 µM 30% | [6]; at 33.0 µM 60% | [6]; [18] 63% | [6]; at 50.0 µM 46.5% | [7]; at 1.2 µM 5% | [7]; at 3.7 µM 8% | [7]; at 11.0 µM 17% | [7]; at 33.0 µM 46% | [8]; [17] 4% | [8]; [18] 24% | [8]; at 50.0 µM 31.5% | [9]; at 1.2 µM 5% | [9]; at 3.7 µM 7% | [9]; at 11.0 µM 22% | [9]; at 33.0 µM 56% | [10]; [17] 46% | [10]; [18] 27% | [10]; at 50.0 µM 23.7% | [11]; at 1.2 µM 1% | [11]; at 3.7 µM 1% | [11]; [17] -10% | [11]; at 11.0 µM 24% | [11]; [18] 43%
